Test results: PubChem BioAssay AID894 (National Center for Advancing Translational Sciences (NCATS), 2007)
Out of some 150,000 compounds screened, about 6,500 (4.3%) were called active. Roughly 12% stayed inconclusive and do not appear here. The call rests on the fitted dose curve; in most records, active means well fitted inhibition curve with a large enough effect (not every such curve was filed as active); inconclusive means small, poorly fitted or top-dose-only effect, or another doubt; inactive means no such curve, though single readings can be large or run the other way. Many of the other results were omitted from the sample, so actives are more common in it than they were.

Each molecule was assayed against 15-hydroxyprostaglandin dehydrogenase [NAD(+)] (Homo sapiens) (UniProt P15428) (assay: qHTS Assay for Inhibitors of HPGD (15-Hydroxyprostaglandin Dehydrogenase)). Details: purified HPGD, NADH fluorescence kinetic, PGE2 substrate; activity change, negative = inhibition: active compounds read low.
Chain of 15-hydroxyprostaglandin dehydrogenase [NAD(+)] (Homo sapiens) (P15428 whole entry, looked up): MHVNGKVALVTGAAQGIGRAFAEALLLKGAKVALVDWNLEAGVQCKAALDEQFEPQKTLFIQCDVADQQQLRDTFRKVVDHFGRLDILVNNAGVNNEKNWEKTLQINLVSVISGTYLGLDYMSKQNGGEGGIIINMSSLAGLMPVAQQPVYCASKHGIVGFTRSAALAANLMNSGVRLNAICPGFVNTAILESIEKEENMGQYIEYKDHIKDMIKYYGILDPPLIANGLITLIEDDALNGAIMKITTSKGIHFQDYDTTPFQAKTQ
Procedure, shortened: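 20 nM HPGD preincubated 15 min at room temperature with compound in 50 mM Tris-HCl pH 8, 0.01% Tween 20. Started with 1 mM NAD+ and 30 uM prostaglandin E2; NADH fluorescence (360/450 nm) read 5 times over 30-s intervals, last minus first.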
On the % scale 0 is the no-effect control and ±100 the full control effect; potency means the concentration at half of the fitted maximal effect.

| SMILES | activity change, negative = inhibition | Potency |
| --- | --- | --- |
| O=C(Nc1ccccc1)c1ccc2c(c1)OCO2 | -29.6% (inactive) | – |
| COC(=O)c1onc(-c2c(OC)cc(OC)cc2OC)c1C(=O)OC | -3.93% (inactive) | – |
| Cc1ccsc1/C=N/n1c(=S)[nH]nc(C)c1=O | -6.69% (inactive) | – |
| COc1cc(C(=O)NNC(=O)c2ccc(S(=O)(=O)N3CCCCC3)cc2)cc(OC)c1OC | 5.41% (inactive) | – |
| N#Cc1ccccc1NC(=O)c1cccc(COc2ccc(Cl)cc2Cl)c1 | -14.4% (inactive) | – |
| CC(C)(C)c1ccc(Oc2ccc(N)cc2)cc1 | – | 28.2 µM (active) |
| Cc1ccc2nsnc2c1NC(=O)c1ccccc1[N+](=O)[O-] | -15.8% (inactive) | – |
| O=C(Nc1nnc(SCc2ccc(Cl)cc2Cl)s1)C1COc2ccccc2O1 (centres undefined) | -24% (inactive) | – |
| COc1ccc([N+](=O)[O-])cc1N(CC(O)Cn1nnc2ccccc21)S(=O)(=O)c1ccc(C)cc1 (centres undefined) | – | 28.2 µM (active) |
| Cc1cnc(NC(=O)CSc2nnc(C)s2)s1 | -0.21% (inactive) | – |
| O=c1[nH]n(-c2cccc(Cl)c2)c2ncccc12 | – | 6.31 µM (active) |
| COc1ccc2c(c1)CCc1c(C(=O)Nc3c(C)n(C)n(-c4ccccc4)c3=O)noc1-2 | -26.2% (inactive) | – |
| O=C(C/C(=N\NC(=O)c1ccccc1Br)C(F)(F)F)c1cccs1 | -18.1% (inactive) | – |
| Cc1onc(-c2c(Cl)cccc2Cl)c1C(=O)c1c[nH]c(C(=O)NC2CC2)c1 | -1.05% (inactive) | – |
| COc1ccc(-c2nc3c(c4c2C[C@H](c2ccccc2)OC4)CN(C(=O)C2CC2)CC3)c(C)c1 | -7.07% (inactive) | – |
| CONc1nc2nonc2nc1NOC | -6.28% (inactive) | – |
| O=C(CN(Cc1ccccc1)C(=O)c1ccc2c(c1)OCCO2)NCc1ccc2c(c1)OCO2 | -6.78% (inactive) | – |
| c1ccc(-c2noc(-c3cccs3)n2)nc1 | -8.74% (inactive) | – |
| C/C(=N\NC(=O)Cc1ccc(F)cc1)c1ccc(F)cc1 | -3.27% (inactive) | – |
| O=C(COc1nc2ccccc2nc1N1CCOCC1)NCC(F)(F)F | -9.54% (inactive) | – |

| SMILES | activity change, negative = inhibition | Potency |
| --- | --- | --- |
| CN(c1ccccc1)S(=O)(=O)c1ccc(Cl)c(C(=O)NCCc2c[nH]c3ccccc23)c1 | -0.557% (inactive) | – |
| Cc1cc(C)nc(NC(=O)c2cccc([N+](=O)[O-])c2)c1 | -3.35% (inactive) | – |
| Cn1c(NC(=O)c2ccc3c(c2)OCO3)cc(=O)n(C)c1=O | -14.1% (inactive) | – |
| Cc1onc(-c2ccccc2)c1C(=O)N1CCOCC1 | 0.967% (inactive) | – |
| CC(Sc1nnc2c(n1)C1CCC2(C)C1(C)C)C(=O)Nc1ccccc1 (centres undefined) | -10.3% (inactive) | – |
| CCOc1ccc2nc(C(=O)N3CCCC(C)C3)sc2c1 (centres undefined) | – | 7.94 µM (active) |
| COc1cc(/C=N/O)ccc1OCc1ccc([N+](=O)[O-])cc1 | -3.26% (inactive) | – |
| Cc1ccc(S(=O)(=O)Nc2ccc3ncccc3c2)cc1 | -6.64% (inactive) | – |
| CC1CCCN(c2ccc(C(=O)NCCc3ccccc3)cn2)C1 (centres undefined) | – | 17.8 µM (active) |
| COC(=O)Cc1ccc(NC(=S)NCc2ccc(Cl)cc2)cc1 | -8.96% (inactive) | – |
| CCCCCCCC[C@@H](O)/C=C/C=C/C=C\[C@@H](O)CCCC(=O)O | -0.184% (inactive) | – |
| COc1ccc(NC(=S)N2CCCC(CO)C2)c(OC)c1 (centres undefined) | -2.74% (inactive) | – |
| CCN1C(=O)/C(=C2/Sc3ccccc3N2CCCS(=O)(=O)O)SC1=S | – | 20 µM (active) |
| O=C(Cc1ccccc1)NCc1ccc(F)cc1 | -22.4% (inactive) | – |
| COC(=O)Cc1ccc(NC(=S)NCc2ccccc2)cc1 | – | 20 µM (active) |
| CN(c1ccccc1)S(=O)(=O)c1cccc(NC(=O)Cc2c(F)cccc2Cl)c1 | -8.06% (inactive) | – |
| Cn1cccc1C(=O)Nc1nccs1 | – | 31.6 µM (active) |
| CCNc1nc(NC(C)C)nc(N2CC(=O)N(CC(=O)OCC)C2=N)n1 | -1.19% (inactive) | – |
| O=C(Nc1nc2ccccc2s1)c1ccc2c(c1)OCO2 | -20.6% (inactive) | – |
| COC(=O)CCNc1ccc2c(c1)OCCO2 | -9.02% (inactive) | – |

| SMILES | activity change, negative = inhibition | Potency |
| --- | --- | --- |
| Cc1ccccc1N/N=C/c1ccc(N2CCOCC2)cc1 | – | 28.2 µM (active) |
| Cn1c(=O)c2cn(-c3cccc4ccccc34)cc2n(C)c1=O | -20.9% (inactive) | – |
| CN(c1ccc(C(=O)N2CCc3ccccc3C2)cc1)S(C)(=O)=O | – | 14.1 µM (active) |
| COc1ccc(N(C(=O)c2ccc(C)cc2)S(=O)(=O)c2cccs2)cc1 | -10% (inactive) | – |
| COc1ccc2nc(Nc3nc(-c4cc5ccccc5oc4=O)cs3)sc2c1 | -10.8% (inactive) | – |
| CC(C)OC(=O)c1sc2nc3c(cc2c1N)C(=O)CCC3 | – | 28.2 µM (active) |
| COC(=O)/C(=C1\Oc2ccc(C(C)(C)C)cc2S1)C(F)(F)F | -12.2% (inactive) | – |
| COC(=O)C1=C(C(=O)OC)[C@@H]2N(C)c3ccccc3[C@@]23C[C@@H](C(=O)OC)N(S(=O)(=O)c2ccc(Br)cc2)C3=N1 | 0.758% (inactive) | – |
| Cc1ccc(NC(=S)NC2CCCC2)cc1 | -9.46% (inactive) | – |
| Cc1cc(C(F)(F)F)n2ncc(-c3ccccc3)c2n1 | -0.556% (inactive) | – |
| CCOC(=O)C1=C(C)OC(N)=C(C#N)C1c1cncc(-c2ccc(F)cc2)c1 (centres undefined) | -9.79% (inactive) | – |
| O=C(OC1CCOC1=O)c1cccc(S(=O)(=O)Nc2ccc(F)cc2)c1 (centres undefined) | -0.633% (inactive) | – |
| O=C(COC(=O)CCCNC(=O)c1ccc(Cl)cc1)Nc1cc(Cl)ccc1Cl | -18.1% (inactive) | – |
| COc1ccc(-c2nc3c(c4c2C[C@H](c2ccccc2)OC4)CN(S(=O)(=O)c2c(C)noc2C)CC3)c(C)c1 | -1.95% (inactive) | – |
| Cc1ccc(C)c(NC(=S)NNC(=O)c2csc(C)c2)c1 | -5.84% (inactive) | – |
| COc1cc(/C=C(/NC(=O)c2ccc(Cl)cc2Cl)C(=O)O)cc(OC)c1OC | -5.89% (inactive) | – |
| Nc1nc(SCCOc2ccccc2)n[nH]1 | -1.6% (inactive) | – |
| Cn1cnc([N+](=O)[O-])c1Sc1ccccc1 | – | 15.8 µM (active) |
| COc1cccc(CC(=O)N2CCc3nc(COc4ccccc4)c4c(c3C2)CO[C@@H](C)C4)c1 | -2.54% (inactive) | – |
